The list is not random: actives were taken first. Their share in the collection is about 3.1%.
p53null 32C kill: kills p53 null cells at the permissive temperature; H1299-neo p53 null cells, ATP luminescence, 24 h, 32C; Potency, µM (top dose mostly 46.1 µM), for the others: top-dose activity change, negative = cytotoxicity, hits mostly cytotoxic; actives 0.62% (n = 55,000); AID 903;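 note: 0% = DMSO only and -100% = full killing by 100 µM tamoxifen; nearly all actives have a fitted effect of over 55% in size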
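AC50 values derive from Hill modelling of qHTS concentration-response data (up to 46 uM) in H1299-neo cells. Cells were treated 24 h at 32C following overnight attachment at 37C; viability was read as cellular ATP.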
S16 viability: cytotoxicity in S16 Pmp22-F2sN Schwann cells | AID 1508642 | Potency, µM (titrated, usually from 57.5 µM), for the others: at the top dose activity change, negative = cytotoxicity, usual class: cytotoxic | actives 0.48% (n = 43,000) | S16 Pmp22-F2sN Schwann cells viability, CellTiter-Glo, 24 h; note: nearly all actives have a fitted effect of over 65% in size
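Rat S16 Schwann reporter line, 24 h treatment with library compounds delivered at 23 nL per well. Cell viability by CellTiter-Glo luminescence.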
pS6 MEF inh: inhibitors of mTORC1 signaling in Tsc2-/- p53-/- MEF cells. Tsc2-/- p53-/- MEF, phospho-rpS6 immunofluorescence/PI, 24 h. AID 493208. actives 0.78% (n = 44,000). Potency, µM (doses to about 38.3 µM), without a hit: at the highest dose activity change, negative = inhibition, usual class: inhibitors;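 note: plate controls were DMSO for no effect and rapamycin for full effect; nearly all actives have a fitted effect of over 50% in size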
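Immunofluorescence of rpS6 phosphorylation in Tsc2-/-, p53-/- MEFs after 24 h compound exposure, normalized to propidium iodide signal. Activity is expressed as % positive cells, thresholded with 7.5 nM rapamycin.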
PMP22 txn prim: modulators of PMP22 gene transcription in S16 Schwann cells; S16 Pmp22-F2sN Schwann cells (luciferase reporters placed in the Pmp22 gene), FLuc/NLuc coincidence luminescence, 24 h; Potency, µM (top dose mostly 57.5 µM), for the others: top-dose activity change, negative = inhibition, hits mostly inhibitors; actives 2% (n = 43,000); AID 1508649; active = clear falling dose curves in both reporters; inconclusive = both reporters move, but less clearly or upward; inactive = either reporter flat; the % is the NLuc reporter signal
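S16(c9) Schwann cells with FLuc/NLuc coincidence reporter in the Pmp22 3' UTR; compounds pin-transferred, 24 h at 37C. Dual-luciferase read: FLuc first, then NLuc after Stop&Glo, each 10 min at room temperature.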
p53null 39C kill: p53 null cell cytotoxicity, nonpermissive temperature | AID 904 | Potency, µM (titrated, usually from 46.1 µM), for inactives: top-dose activity, negative = cell killing, most hits filed as cytotoxic | H1299 p53-null (neo) cells, 39C, ATPlite viability, 24 h | actives 0.97% (n = 55,000);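 note: 0% = DMSO only and -100% = full killing by 100 µM tamoxifen; nearly all actives have a fitted effect of over 50% in size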
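Following overnight plating at 37C (600 cells/well), H1299-neo or H1299-p53A138V cells are dosed up to 46 uM. Incubation lasts 24 hr at 39C before ATP detection.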
OvCa metastasis: ovarian cancer metastasis inhibition, 3D TME model. Potency, µM (titrated, usually from 45.8 µM), inactives show at the top dose activity change, negative = inhibition, usual class: inhibitors. AID 1963576. SKOV3ip1-GFP adhesion/invasion on 3D omental model, fluorescence. actives 0.1% (n = 46,000);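 note: plate controls were DMSO wells for no effect and tomatine positive control wells for full effect; nearly all actives have a fitted effect of over 65% in size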
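Primary human omental fibroblast/mesothelial 3D culture pre-formed 48 h. SKOV3ip1-GFP cells added with compounds (0.36-46 umol/L), incubated 2 h RT/16 h 37 C, fixed; GFP cells quantified at 488/509 nm.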
Numbers without * were called inactive; i = inactive; ? = inconclusive; . = not tested or not shown. Unless noted, calls come from the whole dose curve; as a rule, active = well fitted curve in the direction sought with a large enough effect; inconclusive = small, poorly fitted or top-dose-only effect, or another doubt; inactive = no such curve, though single readings can be large; an effect the other way counts as inactive or inconclusive. Unless noted, % is set by controls: 0 for no effect and ±100 for the full control effect; potency is the fitted concentration of half-maximal effect.

SMILES	p53null 32C kill	S16 viability	pS6 MEF inh	PMP22 txn prim	p53null 39C kill	OvCa metastasis
Cc1ccc(C)c(Cn2c(=O)n(-c3ccccc3)c(=O)c3c4c(sc32)CCCC4)c1	-1%	10%	3%	-5%	10%	-18%
Cn1nnnc1SCCCNCc1ccccc1OCc1ccc(Cl)cc1	-1%	-23%	13µM*	?	-16%	i
CC(=O)Nc1ccc(NC(=O)CCc2c(C)nc3c(c(C)nn3-c3ccc(C)cc3)c2C)cc1	-1%	3%	-2%	?	6.3µM*	-10%
CCCCc1ccc(NC(=O)c2cc3c(=O)n4ccccc4nc3s2)cc1	-3%	10%	3%	-10%	-1%	-3%
CC(C)CCn1c(/C=C/c2ccccc2)nc2ccccc21	?	-11%	-20%	?	?	-2%
CC(=O)c1c(C)oc2c(Cl)cc(NS(=O)(=O)c3ccc(Cl)cc3)cc12	14%	26%	-2%	?	21%	9%
Cc1ccc(S(=O)(=O)c2nnn3c2nc(N2CCCC2)c2sccc23)cc1	-3%	3%	-3%	?	-7%	-3%
Cc1ccnc(NC(=O)/C=C/c2cccs2)c1	10µM*	.	.	.	.	.
CC(C)COc1ccc(C(=O)NCC2(N3CCN(C)CC3)CCCCC2)cc1	-5%	?	16µM*	?	-15%	?
O=C(CCC1N=C2c3ccccc3N=C(SCC(=O)Nc3ccccc3F)N2C1=O)NCc1ccccc1 (stereo not given)	0%	0%	3%	-17%	?	-8%
CCOc1ccccc1N1CC(c2nc3ccccc3n2CCCCOc2cc(C)ccc2C)CC1=O (stereo not given)	?	12%	-11%	-24%	13µM*	-2%
CCNC(=O)c1noc(-c2cc(C(C)C)c(O)cc2O)c1-c1ccc(CN2CCOCC2)cc1	.	.	.	.	.	35%
CCCCN1C(=O)C(O)(CC(=O)c2ccc(C)cc2C)c2cc(Br)ccc21 (stereo not given)	50%	?	?	?	?	?
Cc1ccc(C(=O)Nc2onc3c2CCCC3)cc1	6.3µM*	-3%	-8%	-5%	5µM*	-11%
CCc1ccccc1N1CC(c2nc3ccccc3n2CCOc2ccc(Cl)c(C)c2)CC1=O (stereo not given)	39%	?	-16%	?	18µM*	-28%
O=C(NCCCN1CCN(c2ccccc2F)CC1)c1cc2c(s1)-c1ccccc1OC2	7%	-1%	?	?	32µM*	?
CC(C)(O)c1cc2nc(-c3cnc(N)nc3)nc(N3CCOCC3)c2s1	.	.	.	.	.	1%
COc1ccccc1[C@H](c1cccc2ccccc12)[C@@](C)(C#N)C(=O)N1CCC(c2cccc(C(F)(F)F)c2)CC1	.	.	.	.	.	-1%
O=C(c1ccc(Nc2nc3ccccc3n3nnnc23)cc1)N1CCN(c2ccc(F)cc2)CC1	-2%	?	3%	4µM*	-19%	-6%
CCOc1ccc(N2CC(c3nc4ccccc4n3CCC3CCCCC3)CC2=O)cc1 (stereo not given)	24%	-29%	8%	?	35%	4%
CCS(=O)(=O)c1ncc(Cl)c(C(=O)N(Cc2ccccc2)c2ccc(OC)cc2)n1	?	4.5µM*	2.6µM*	2.2µM*	?	?
O=C(NC1CCCCC1)/C(=C/c1ccc(Cl)cc1)NC(=O)c1ccccc1	6%	?	15µM*	?	22%	-14%

Compound activity deposited in PubChem BioAssay by National Center for Advancing Translational Sciences (NCATS).
